Assay [1] deals with Plasmodium falciparum Sir2 (PF13_0152, Sir2A). Put plainly: pfSir2 binders on small-molecule microarrays, primary screen, biochemical, small-molecule microarray, 635 nm fluorescence (AID 1098).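 Also: score merges spot fluorescence intensity with its signal-to-noise ratio.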 Particulars: small-molecule microarray binding, fluorescence 635 nm; higher = more signal.
Assay [2] is described as follows: small-molecule microarray binders of probe aDKK1, primary screen, biochemical, biotinylated probe, 635/667 nm fluorescence (AID 1099).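 Also: score merges 667nm spot fluorescence with signal to noise across triplicate slides.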 Particulars: higher = more signal.
Assay [3] can be described thus: small-molecule microarray binders of probe aCHRDL2, primary screen, biochemical, biotinylated probe, 635/667 nm fluorescence (AID 1100). The conditions noted are these: higher = more signal.
The nature of assay [4]: splicing luciferase reporter signal modulators, primary screen, spliceosome inhibition project, cell-based, HEK293, splice +/- reporter (AID 1101).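 Also: HEK293 cells carrying a splicing-competent luciferase reporter gene; test concentration not given here.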 The conditions noted are these: luminescence, 24 h, higher = more signal, called active from +8 up or from −8 down. A general note: A reporter such as luciferase makes a cellular process visible.
Assay [5] has as its target Fibroblast growth factor 10 (Homo sapiens) (UniProt O15520). In words: FGF10 binders on small-molecule microarrays, primary screen, biochemical, small-molecule microarray, 635 nm fluorescence (AID 1102). The conditions noted are these: FGF10 binding, fluorescence 635 nm, higher = more signal.
For assay [6], the system named is glycogen synthase kinase-3 (GSK3A per assay name; protocol says GSK3B). Put plainly: GSK3 binders on small-molecule microarrays, primary screen, biochemical, small-molecule microarray, 635 nm fluorescence, GSK3A (AID 1103). Also: the record names both GSK3A and GSK3B. Particulars: small-molecule microarray binding, fluorescence 635 nm; higher = more signal.
Assay [7] has as its target Epidermal growth factor receptor (Homo sapiens) (UniProt P00533). In words: EGFR binders on small-molecule microarrays, primary screen, biochemical, small-molecule microarray, 635 nm fluorescence (AID 1104).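 Also: score merges 667 nm emission intensity with spot signal to noise over triplicate slides.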 Particulars: EGFR binding, higher = more signal.
Assay [8] has as its target Follistatin-related protein 3 (Homo sapiens) (UniProt O95633). Put plainly: FSTL3 binders on small-molecule microarrays, primary screen, biochemical, small-molecule microarray, 635 nm fluorescence (AID 1105).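 Also: score merges emission near 667 nm and signal to noise per printed spot across three slides.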 The conditions noted are these: FSTL3 binding, higher = more signal.
Assay [9] deals with Dickkopf-related protein 1 (Homo sapiens) (UniProt O94907). Put plainly: DKK1 binders on small-molecule microarrays, primary screen, biochemical, small-molecule microarray, 635 nm fluorescence scan (AID 1106).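 Also: score merges emission near 667 nm with signal to noise over three replicate slides.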 Particulars: DKK1 binding, higher = more signal.
Assay [10] deals with Inhibin beta A chain (activin A). In words: INHBA (activin A) binders on microarrays, primary screen, biochemical, small-molecule microarray, 635 nm fluorescence scan (AID 1107).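 Also: mouse activin A protein probed at 4.33 µg/mL on printed slides; score merges bound-protein fluorescence near 667 nm with spot signal-to-noise.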 The conditions noted are these: small-molecule microarray binding, higher = more signal.
For assay [11], the system named is Human papillomavirus type 1a protein E7 (residues 44-93). In words: HPV1a E7 fragment binders on microarrays, primary screen, biochemical, small-molecule microarray, residues 44-93, 635 nm fluorescence (AID 1108).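 Also: E7 fragment applied at 1 µg/mL in TBST for 1 h at 4 C; score combines spot fluorescence with its signal to noise ratio.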 Particulars: small-molecule microarray binding, fluorescence 635 nm; higher = more signal.
Assay [12] is described as follows: modulators of HCV replicon luciferase signal, primary screen, HCV replication inhibitor project, Huh7 cells, luciferase reporter (AID 1109).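 Also: huh7 hepatoma cells harbouring a luciferase neomycin HCV replicon reporter; luciferase luminescence as measure of HCV replicon replication; test concentration not given here.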 The conditions noted are these: 48 h, higher = more signal. For orientation: Replicon systems follow genome replication, usually without infectious particles.
For assay [13], the target named is Left-right determination factor 2 (Homo sapiens) (UniProt O00292). Put plainly: LEFTY2 binders on small-molecule microarrays, primary screen, biochemical, small-molecule microarray, 635 nm fluorescence scan (AID 1110). Particulars: LEFTY2 binding, higher = more signal.
For assay [14], the target named is Calmodulin-1 (Homo sapiens) (UniProt P0DP23). Put plainly: CALM1 binders on microarrays, EGTA buffer, profiling panel, biochemical, small-molecule microarray, Cy5-labelled CALM1 (AID 1111).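 Also: labelled calmodulin applied in Tris saline Tween buffer holding calcium plus EGTA and DTT.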 Particulars: Cy5-CALM1 binding fluorescence, higher = more signal.
Assay [15] shares this target. In words: calcium-bound CALM1 binders on microarrays, profiling panel, artefact control for SMM control-protein annotation, biochemical, small-molecule microarray, Cy5-labelled CALM1, plus calcium (AID 1112).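 Also: score merges spot fluorescence with signal to noise from triplicate slides.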 Particulars: Cy5-CALM1 binding fluorescence, higher = more signal.
A short description of assay [16]: small-molecule microarray binders of probe aWnt5a, primary screen, biochemical, biotinylated probe, 635/667 nm fluorescence (AID 1113).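 Also: score merges 667 nm fluorescence intensity with signal-to-noise per printed feature.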 Particulars: higher = more signal.
A short description of assay [17]: small-molecule microarray binders of probe aShh, primary screen, biochemical, biotinylated probe, 635/667 nm fluorescence (AID 1114).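 Also: probe is biotin-labelled aShh protein from a stem cell growth factor screen; measures binding of labelled protein to compounds printed on the slide; score merges feature fluorescence at 667 nm with signal-to-noise.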 Particulars: higher = more signal.
Assay [18] can be described thus: small-molecule microarray binders of probe aNog, primary screen, biochemical, biotinylated probe, 635/667 nm fluorescence (AID 1115).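 Also: probe is biotinylated aNog protein used at 0.15 µg/mL for 1 h at 4 C; z-score combines 667 nm fluorescence of each spot with its signal to noise.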 Particulars: higher = more signal.
In assay [19] the target is Torsin-1A-interacting protein 1 (Homo sapiens) (UniProt Q5JTV8). In words: LAP1 binders from COS7 cell lysate, primary screen, small-molecule microarray, 635/667 nm fluorescence (AID 1116). The conditions noted are these: COS7-hLAP1 lysate binding, 635 nm fluorescence, higher = more signal.
In assay [20] the target is Alpha-bungarotoxin (Bungarus multicinctus) (UniProt P60615). In words: alpha-bungarotoxin binders on microarray, profiling panel, artefact control for SMM control protein annotation, biochemical, small-molecule microarray, Alexa647 label, 635/667 nm fluorescence (AID 1117). Particulars: alpha-BTX-A647 binding fluorescence, higher = more signal.

The structures appear in SMILES notation. The source made the active and inactive calls.

Left-right determination factor 2 (Homo sapiens), sequence (O00292 whole entry, looked up): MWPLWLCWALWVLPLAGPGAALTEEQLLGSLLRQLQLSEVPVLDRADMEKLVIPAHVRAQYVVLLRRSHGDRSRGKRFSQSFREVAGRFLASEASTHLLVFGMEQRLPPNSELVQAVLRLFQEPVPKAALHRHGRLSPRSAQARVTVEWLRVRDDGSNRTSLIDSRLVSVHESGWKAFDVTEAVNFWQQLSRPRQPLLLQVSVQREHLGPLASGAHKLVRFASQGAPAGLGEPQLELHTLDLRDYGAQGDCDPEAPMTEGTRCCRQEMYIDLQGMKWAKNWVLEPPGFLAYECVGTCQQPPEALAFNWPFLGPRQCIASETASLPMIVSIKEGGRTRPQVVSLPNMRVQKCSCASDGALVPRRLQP
Torsin-1A-interacting protein 1 (Homo sapiens), sequence (Q5JTV8 whole entry, looked up): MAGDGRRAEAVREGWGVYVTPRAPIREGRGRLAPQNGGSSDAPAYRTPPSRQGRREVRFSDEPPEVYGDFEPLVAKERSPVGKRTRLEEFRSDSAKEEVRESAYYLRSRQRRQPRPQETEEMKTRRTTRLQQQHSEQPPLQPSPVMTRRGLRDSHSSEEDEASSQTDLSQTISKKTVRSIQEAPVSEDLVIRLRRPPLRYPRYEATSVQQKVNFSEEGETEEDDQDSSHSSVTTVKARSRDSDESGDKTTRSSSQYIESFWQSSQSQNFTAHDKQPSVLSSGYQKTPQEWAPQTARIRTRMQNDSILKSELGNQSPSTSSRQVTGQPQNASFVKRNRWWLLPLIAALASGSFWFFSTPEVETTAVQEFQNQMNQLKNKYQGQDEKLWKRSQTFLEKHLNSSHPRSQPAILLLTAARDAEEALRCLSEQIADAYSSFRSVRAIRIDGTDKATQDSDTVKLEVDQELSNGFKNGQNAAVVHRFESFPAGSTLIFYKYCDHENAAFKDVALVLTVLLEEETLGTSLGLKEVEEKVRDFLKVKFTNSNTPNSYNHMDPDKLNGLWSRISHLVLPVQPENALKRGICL
Fibroblast growth factor 10 (Homo sapiens), sequence (O15520 whole entry, looked up): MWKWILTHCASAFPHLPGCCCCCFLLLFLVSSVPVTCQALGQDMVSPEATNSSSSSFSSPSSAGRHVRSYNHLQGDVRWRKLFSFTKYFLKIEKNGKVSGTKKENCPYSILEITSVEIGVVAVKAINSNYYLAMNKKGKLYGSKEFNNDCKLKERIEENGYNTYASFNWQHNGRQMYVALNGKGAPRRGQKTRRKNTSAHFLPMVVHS
Follistatin-related protein 3 (Homo sapiens), sequence (O95633 whole entry, looked up): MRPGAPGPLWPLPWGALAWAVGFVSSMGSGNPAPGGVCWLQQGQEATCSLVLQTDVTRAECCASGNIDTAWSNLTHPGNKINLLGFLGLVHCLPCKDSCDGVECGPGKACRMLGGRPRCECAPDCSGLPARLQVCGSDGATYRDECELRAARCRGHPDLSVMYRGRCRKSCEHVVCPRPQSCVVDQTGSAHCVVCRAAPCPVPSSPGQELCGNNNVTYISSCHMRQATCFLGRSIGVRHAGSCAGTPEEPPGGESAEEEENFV
Alpha-bungarotoxin (Bungarus multicinctus), sequence (P60615 whole entry, looked up): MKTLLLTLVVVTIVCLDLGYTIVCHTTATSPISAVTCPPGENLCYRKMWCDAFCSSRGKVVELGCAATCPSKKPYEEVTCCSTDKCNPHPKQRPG
Dickkopf-related protein 1 (Homo sapiens), sequence (O94907 whole entry, looked up): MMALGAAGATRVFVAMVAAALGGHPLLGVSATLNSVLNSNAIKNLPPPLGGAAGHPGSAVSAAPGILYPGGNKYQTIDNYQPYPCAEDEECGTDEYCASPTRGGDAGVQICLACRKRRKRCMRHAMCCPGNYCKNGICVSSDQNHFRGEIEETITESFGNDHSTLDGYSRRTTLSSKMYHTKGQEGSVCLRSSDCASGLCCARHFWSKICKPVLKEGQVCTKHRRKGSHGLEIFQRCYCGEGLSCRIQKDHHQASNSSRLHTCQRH
Epidermal growth factor receptor (Homo sapiens), sequence (P00533 whole entry, looked up): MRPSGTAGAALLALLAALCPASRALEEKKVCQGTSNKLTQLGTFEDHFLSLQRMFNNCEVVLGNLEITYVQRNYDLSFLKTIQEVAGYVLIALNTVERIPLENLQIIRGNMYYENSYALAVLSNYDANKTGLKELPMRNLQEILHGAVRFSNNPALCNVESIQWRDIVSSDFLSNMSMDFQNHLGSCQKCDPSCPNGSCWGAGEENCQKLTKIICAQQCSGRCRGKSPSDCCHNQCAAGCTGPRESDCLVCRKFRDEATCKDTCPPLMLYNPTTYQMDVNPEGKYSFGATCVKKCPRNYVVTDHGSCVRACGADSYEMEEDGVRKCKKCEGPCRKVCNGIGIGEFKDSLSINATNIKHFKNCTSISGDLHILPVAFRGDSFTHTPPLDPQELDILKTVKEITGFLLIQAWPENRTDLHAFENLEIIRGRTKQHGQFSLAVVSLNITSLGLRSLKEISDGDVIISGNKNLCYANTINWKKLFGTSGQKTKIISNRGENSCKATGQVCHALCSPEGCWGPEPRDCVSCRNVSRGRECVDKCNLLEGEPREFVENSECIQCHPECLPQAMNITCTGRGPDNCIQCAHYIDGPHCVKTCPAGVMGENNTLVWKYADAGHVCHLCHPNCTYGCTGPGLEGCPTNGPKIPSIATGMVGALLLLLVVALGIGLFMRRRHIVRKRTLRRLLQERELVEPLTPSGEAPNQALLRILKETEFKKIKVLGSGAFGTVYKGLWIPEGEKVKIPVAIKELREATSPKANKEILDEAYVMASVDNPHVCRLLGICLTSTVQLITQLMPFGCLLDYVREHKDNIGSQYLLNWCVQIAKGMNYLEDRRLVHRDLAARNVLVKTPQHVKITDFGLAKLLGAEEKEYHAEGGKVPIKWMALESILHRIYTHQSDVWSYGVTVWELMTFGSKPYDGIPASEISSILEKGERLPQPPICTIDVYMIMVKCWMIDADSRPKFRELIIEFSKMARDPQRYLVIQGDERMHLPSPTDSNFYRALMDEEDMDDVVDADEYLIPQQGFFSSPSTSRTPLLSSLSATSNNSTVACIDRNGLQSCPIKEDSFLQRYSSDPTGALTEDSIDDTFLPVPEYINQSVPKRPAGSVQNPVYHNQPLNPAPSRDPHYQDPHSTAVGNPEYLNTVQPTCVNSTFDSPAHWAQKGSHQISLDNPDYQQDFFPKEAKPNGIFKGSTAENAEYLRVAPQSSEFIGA

As to `COc1cc(CO)ccc1OC(C)=O`, the composite z-score in [1] was 0.144; in [2], -0.082; in assay [3] it was -0.526; in assay [5] it was 0.171; in [6], 0.536; in assay [7] it was 0.558. The composite z-score came out at 0.516 in assay [8]; 0.668 in assay [9]; 0.167 in assay [10]; 0.464 in assay [11]; 0.388 in [13]; 0.0543 in assay [14]. Further, the composite z-score in [15] was -0.267; in assay [16], 0.127; in [17], 0.0815; in assay [18] it was -0.0615; in [19], 0.47; in assay [20], 0.298. Further, the z-score in assay [4] is -0.749 (inactive); in assay [12], -0.147.
Consider `COC(=O)C(CC#Cc1ccc2c(c1)[C@]1(C(=O)N2)[C@H](C(=O)NC[C@H](O)c2ccccc2)[C@H]2C(=O)O[C@H](c3ccccc3)[C@H](c3ccccc3)N2[C@@H]1c1ccc(OCCO)cc1)C(=O)OC`, for which the composite z-score in assay [1] was 1.71; in assay [2], 1.61; in [3], 0.0724; in assay [5], 1.3; in [6] it was 1.3; in [7], 0.767. Besides, the composite z-score in [8] came out at 1.46; in [9], 1.14; in assay [10], 1.21; in assay [11], 1.45; in assay [13] it was 0.696; in assay [14], 1.5. In addition, the composite z-score in assay [15] stood at 1.1; in assay [16], 0.174; in [17], 0.986; in assay [18], 0.945; in assay [19], 0.053; in assay [20] it was 2.23. For the same compound, the z-score in [4] is 0.0839 (inactive); in assay [12] it was -1.95.
For `N[C@@H](Cc1ccccc1)Cn1cc(-c2ccccc2)nn1`, the composite z-score in [1] is -0.334; in assay [2], 0.552; in assay [3], 0.932; in [5] it was -0.232; in [6], -0.595; in [7], 0.0157. For the same compound, the composite z-score in [8] was 0.0589; in [9], -0.328; in assay [10], 0.458; in assay [11], 0.18; in assay [13], -0.339; in assay [14], -0.197. Besides, the composite z-score in [15] is -0.574; in assay [16] it was -0.027; in assay [17] it was -0.206; in assay [18] it was -0.329; in assay [19] it was 0.119; in assay [20], 0.588. Also, the z-score is -1.38 (inactive) in assay [4] and -0.65 in [12].
Turning to `COCCOC(=O)N1C(=O)[C@@]2(c3cc(C#CCCO)ccc31)[C@H](c1ccc(O)cc1)N1[C@H](c3ccccc3)[C@H](c3ccccc3)OC(=O)[C@H]1[C@@H]2C(N)=O`, the composite z-score is 1.33 in assay [1]; 0.407 in assay [2]; 0.654 in assay [3]; 0.173 in [5]; 0.169 in [6]; -0.709 in assay [7]. Also, the composite z-score in [8] was -0.0665; in [9] it was -0.282; in [10], 0.907; in [11] it was -0.0809; in assay [13], -0.597; in assay [14], -0.523. In addition, the composite z-score was 0.456 in [15]; -0.0118 in assay [16]; 0.0611 in assay [17]; 0.0157 in assay [18]; 0.393 in assay [19]; 0.755 in assay [20]. Moreover, the figures for the z-score in assay [4] and in assay [12] were -0.626 (inactive) and -0.016, respectively.
Take `COCCOC(=O)N1C(=O)[C@@]2(c3cc(C#CCNC(N)=O)ccc31)[C@H](c1ccc(O)cc1)N1[C@H](c3ccccc3)[C@H](c3ccccc3)OC(=O)[C@H]1[C@@H]2C(=O)NC[C@H](O)c1ccccc1`: the composite z-score in assay [1] was 0.193; in assay [2], 0.614; in assay [3] it was 0.689; in [5], 1.05; in [6] it was 0.727; in assay [7], 0.222. Moreover, the composite z-score in assay [8] was found to be 1.34; in assay [9] it was 1.52; in [10], 0.342; in assay [11], 0.83; in assay [13] it was 0.952; in assay [14], 0.288. The composite z-score in assay [15] was 0.0058; in assay [16], 0.0026; in assay [17] it was -0.119; in [18], -0.287; in assay [19], 1.1; in [20], 0.834. The z-score in [4] was 0.716 (inactive); in assay [12], -0.703.

The values are drawn from PubChem BioAssay.
